# Calls of active or inactive are those of the source.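 How the source made its calls: active means inhibition reaching about 16% in any single replicate (limit read from the data); inactive means the rest.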
# Target: Hexokinase HKDC1 (Homo sapiens) (UniProt Q2TB90)
# Experiment: HKDC1 hexokinase inhibitors, confirmation, biochemical, single concentration (AID 504710)
# Settings: recombinant HKDC1, G6PDH/diaphorase/resazurin fluorescence; at 20 µM; active compounds read high
# Chain of Hexokinase HKDC1 (Homo sapiens) (Q2TB90 whole entry, looked up): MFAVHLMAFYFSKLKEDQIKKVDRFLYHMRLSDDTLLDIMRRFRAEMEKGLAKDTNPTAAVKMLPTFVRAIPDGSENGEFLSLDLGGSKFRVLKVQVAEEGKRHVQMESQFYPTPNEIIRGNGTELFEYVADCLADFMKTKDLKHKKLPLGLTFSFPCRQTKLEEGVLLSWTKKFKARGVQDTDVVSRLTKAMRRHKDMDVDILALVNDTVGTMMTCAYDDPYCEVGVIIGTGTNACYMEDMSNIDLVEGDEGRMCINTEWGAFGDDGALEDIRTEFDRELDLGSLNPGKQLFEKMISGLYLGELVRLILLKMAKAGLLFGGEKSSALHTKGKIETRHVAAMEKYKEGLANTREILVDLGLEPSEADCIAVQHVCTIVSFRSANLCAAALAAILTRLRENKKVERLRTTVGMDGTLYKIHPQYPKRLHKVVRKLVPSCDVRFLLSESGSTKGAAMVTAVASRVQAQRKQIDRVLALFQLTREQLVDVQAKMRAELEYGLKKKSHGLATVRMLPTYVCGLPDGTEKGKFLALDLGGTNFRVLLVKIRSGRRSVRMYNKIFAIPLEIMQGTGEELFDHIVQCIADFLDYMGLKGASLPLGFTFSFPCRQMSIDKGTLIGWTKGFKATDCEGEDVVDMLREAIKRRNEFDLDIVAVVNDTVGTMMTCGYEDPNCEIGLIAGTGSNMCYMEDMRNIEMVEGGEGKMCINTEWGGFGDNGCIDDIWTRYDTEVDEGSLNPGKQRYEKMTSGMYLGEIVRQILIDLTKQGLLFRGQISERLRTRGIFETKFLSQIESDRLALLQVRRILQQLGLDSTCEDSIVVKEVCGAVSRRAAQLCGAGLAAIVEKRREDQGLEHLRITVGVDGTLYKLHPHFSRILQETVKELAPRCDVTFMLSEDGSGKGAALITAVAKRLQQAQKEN
row,SMILES,inhibition
1,CC(=O)NC1C(=O)N(CCN2CCOCC2)c2ccc(Br)cc21 (configuration not stated),61% (active)
2,CCN(CC)C(=O)c1ccc(C(=O)c2c(C)cc(C)cc2C)cc1,-40.1% (inactive)
3,C=CCN1C=C2C(=O)C(C)(OC(=O)CCC(=O)OC)C(=O)C(Br)=C2C=C1c1ccc(OC)cc1 (configuration not stated),57.5% (active)
4,CCOC(=O)C1=C(c2ccc(OC)cc2)C(=O)c2ccccc2C1=O,75% (active)
5,Cc1ccc2cc(CCNC(=O)c3ccc(S(=O)(=O)N4CCCCC4)cc3)c(=O)[nH]c2c1,39.8% (active)
6,CCOC(=O)c1ccc(NC(=O)CSc2ccc(-c3ccccn3)nn2)cc1,31.3% (active)
7,Cn1c(-c2ccccc2)c(C(=O)CC#N)c2ccccc21,-42% (inactive)
8,CCCCC(CC)CN=C(N)NC(N)=NCCCCCCN=C(N)NC(N)=NCC(CC)CCCC (configuration not stated),45.9% (active)
9,COC(=O)c1ccccc1NC1=C/C(=N\S(=O)(=O)c2cccs2)c2ccccc2C1=O,62.6% (active)
10,NC1=C(Br)C(=O)c2ncccc2C1=O,50.8% (active)
11,Oc1ccc(/C=N/NC(=S)Nc2cccnc2)c(O)c1,14.6% (active)
12,Oc1ccc(/C=N/Nc2ncc(Br)cn2)c(O)c1,44.6% (active)
13,CCCCN(CCCC)C(=S)N/N=C/c1c(C)[nH]n(-c2ccccc2)c1=O,-65% (inactive)
14,O=C(O)c1ccc(N=Cc2c(O)ccc3ccccc23)cc1,43% (active)
15,CCOC(=O)/C=C(\C)Sc1cc(O)c2ccccc2c1O,53.6% (active)
16,CC(C)(C=O)C1=CC(=O)c2ccccc2C1=O,41.2% (active)
17,Cc1nc2c3cc(F)ccc3n(Cc3ccccc3)c2s1,-61.3% (inactive)
18,Cc1[nH]n(-c2ccccc2)c(=O)c1/C=N/Nc1nncc(-c2ccccc2)n1,-60.6% (inactive)
19,CCOC(=O)C1=C(Cc2ccc(F)cc2)C(=O)c2ccccc2C1=O,59.2% (active)

row,SMILES,inhibition
1,O=C(CNC(=O)/C=C/c1ccco1)N=Nc1c(O)[nH]c2ccccc12,39% (active)
2,CN(C)c1ccc(Cc2cc3c(O)ccc(O)c3cc(Cc3ccc(N(C)C)cc3)c2=O)cc1,44.7% (active)
3,Cc1cc(C(F)F)n2ncc(C(=O)NCCc3ccc(Cl)cc3)c2n1,36.2% (active)
4,Clc1ccc(N=c2ssnc2Cl)nc1,-79.7% (inactive)
5,CCCCNC(=O)c1sc(=S)n2c1[nH]c(=O)c1ccccc12,56.5% (active)
6,O=C1c2ccccc2-c2onc3ccc(Oc4ccccc4)c1c23,28.2% (active)
7,CCn1c2ccccc2c2nc3cc(S(=O)(=O)N4CCOCC4)ccc3nc21,-47.4% (inactive)
8,O=[N+]([O-])c1ccc(Sc2nc3ccccc3o2)c([N+](=O)[O-])c1,30.4% (active)
9,CC(=O)NC1C(=O)N(CCN2CCOCC2)c2ccc(C)cc21 (configuration not stated),69.7% (active)
10,CC1COCC(C)N1C1=C(Cl)C(=O)c2ccccc2C1=O (configuration not stated),43.5% (active)
11,COc1ccc(NC(=O)CSc2ccc(-c3ccco3)nn2)c(OC)c1,70.8% (active)
12,Cc1cc(Oc2ccc(C(C)(C)C)cc2)nc(N2CCOCC2)n1,-37% (inactive)
13,O=C(CNC(=O)c1ccc2c(c1)OCCO2)N/N=C/c1ccc(O)cc1O,18.4% (active)
14,C=CCn1nc([N+](=O)[O-])nc1Sc1cccc2cccnc12,-52.4% (inactive)
15,CC1=NOC(=O)/C1=C\c1ccc(-c2ccc(Cl)cc2Cl)o1,47.4% (active)
16,CCCc1nc2c(c(=O)c3ccccc3n2C)c(=O)n1-c1ccc(F)cc1,58.5% (active)
17,CC(=NNC(=S)Nc1cccc(C)c1)c1ccccn1,-60.1% (inactive)
18,CC(C)(C)c1ccc(-c2csc(NNC3=NCCCCC3)n2)cc1,-39.4% (inactive)

# Source: PubChem BioAssay AID504710 (Sanford-Burnham Center for Chemical Genomics, 2011)
